Structures are written as SMILES. Records with an inconclusive call do not appear. Active and inactive are the calls of the source. Unless noted, calls follow the shape of the full dose curve.

Assay [1] in a line: Nuclear factor erythroid 2-related factor 2/antioxidant responsive element (Nrf2/ARE) small molecule agonists: qHTS cell viability counter screen in human keratinocytes (AID 1919968; active = well fitted cell-killing curve with a large enough effect in the repeat runs; also: nearly all actives have a fitted effect of over 55% in size; also: potency is read from the fitted curve at half-maximal effect). In short, it runs like this: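 After a 5 h attachment period, ARE-reporter keratinocytes were dosed with compounds in DMSO and then cultured 23 h at 37 C. Cell viability came from CellTiter-Fluor signal read after a further 1 h.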
In general terms: qHTS replaces the single test concentration by a dilution series.

Assay [2] in a line: Nuclear factor erythroid 2-related factor 2/antioxidant responsive element (Nrf2/ARE) small molecule agonists: luciferase reporter gene qHTS assay in human keratinocytes (AID 1919969). Also: nearly all actives have a fitted effect of over 35% in size.
A short description of assay [3]: G protein-coupled receptor (GPCR) small molecule agonists, calcium flux assay: HEK293 wild type cell line counter screen (AID 1920065). The essentials: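 Calcium-sensitive dye, loaded 1 h at 37 C into cells cultured 18 h, reports compound-evoked calcium release as fluorescence (Ex/Em 480/540), measured over 3 min. Agonist mode; 15-point titrations, triplicate.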
On the technique in general: Calcium flux is commonly read through the fluorescence of an indicator in the cells.

A short description of assay [4]: p53 small molecule agonists, cell-based qHTS assay with human liver microsomes (AID 1963577).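 Also: p53 response element beta-lactamase reporter cells with liver microsomes plus NADPH.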 In short, it runs like this:
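16 h, 37 C exposure of p53RE-bla cells to compounds with human liver microsomes and NADPH (0.5 mg/mL final each); detection via LiveBLAzer mixture, 2 h dark at room temperature.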

Assay [5] in a line: p53 small molecule agonists, cell-based qHTS assay with rat liver microsomes (AID 1963578). In short, it runs like this: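 With rat liver microsomes and NADPH present (0.5 mg/mL final each), p53RE-bla cells are treated with compound for 16 h at 37 C. LiveBLAzer detection mixture is then applied for 2 h at room temperature in the dark.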
Assay [6] can be described thus: p53 small molecule agonists, cell-based qHTS assay with human liver microsomes: qHTS cell viability counter screen (AID 1963579). Also: nearly all actives have a fitted effect of over 45% in size. The essentials: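 In this multiplexed counter screen, the reporter plates were subsequently treated with CellTiter-Glo so that cell viability, reflected by luminescence, could be recorded for p53RE-bla cells dosed 16 h with compounds under microsomal activation (HLM and NADPH).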

Assay [7] in a line: p53 small molecule agonists, cell-based qHTS assay with rat liver microsomes: qHTS cell viability counter screen (AID 1963580). Also: nearly all actives have a fitted effect of over 45% in size. The essentials: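 HCT-116 p53RE-bla, 4,000 cells/well, 5 h pre-incubation; cpd + rat liver microsomes 0.5 mg/mL + NADPH 0.5 mg/mL (final); 16 h, 37 C; CellTiter-Glo, 30 min RT; luminescence.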
Assay [8] in a line: p53 small molecule agonists, cell-based qHTS assay: qHTS cell viability counter screen (AID 1963581). Also: nearly all actives have a fitted effect of over 45% in size. In short, it runs like this:
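Following 5 h attachment, HCT-116 p53RE-bla cells took up compound for 16 h at 37 C; the reporter was read with B/G FRET substrate (2 h RT), and viability then via CellTiter-Glo ATP luminescence.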

The nature of assay [9]: p53 small molecule agonists, cell-based qHTS assay (AID 1963582; active = well fitted activation curve with a large enough effect in the signal ratio in the repeat runs, not every such curve was filed as active; the % refers to the signal ratio). In short, it runs like this:
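In this cell-based concentration-response screen, a p53 response element drives beta-lactamase; cells received DMSO-borne compounds after 5 h culture and were incubated a further 16 h before FRET substrate development.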

In assay [10] the target is 5-hydroxytryptamine receptor 2A (Homo sapiens) (UniProt P28223). The assay can be described thus: 5-hydroxytryptamine receptor 2A (HTR2A) small molecule antagonists, cell-based qHTS assay (AID 1963586). Also: nearly all actives have a fitted effect of over 45% in size. In short, it runs like this:
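Antagonist-mode intracellular calcium assay: DOI (4 nM) added after 5 min compound pre-incubation at room temperature to dye-loaded HTR2A-CHO cells. Fluorescence followed for 3 min, sampled every second.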

Assay [11] has the same target. Description: 5-hydroxytryptamine receptor 2A (HTR2A) small molecule agonists, cell-based qHTS assay (AID 1963587). Also: nearly all actives have a fitted effect of over 30% in size. In short, it runs like this:
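Kinetic calcium-flux fluorescence (2 min, 1 sec intervals) after compound addition in agonist mode. HTR2A-CHO cells were cultured 18 h, then dye-loaded 1 h at 37 C.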

Assay [12] concerns the target Muscarinic acetylcholine receptor M1 (Homo sapiens) (UniProt P11229). The assay can be described thus: Cholinergic receptor muscarinic 1 (CHRM1) small molecule antagonists, cell-based qHTS assay (AID 1963588). Also: nearly all actives have a fitted effect of over 40% in size. The essentials: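 CHRM1-CHO calcium-flux assay, antagonist mode. Cells were seeded 18 h, dye-loaded 1 h at 37 C and given compound for 5 min at RT, then acetylcholine was added at 50nM. FDSS fluorescence was read 3 min; 15 concentrations, three runs.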

The target is the same in assay [13]. Description: Cholinergic receptor muscarinic 1 (CHRM1) small molecule agonists, cell-based qHTS assay (AID 1963589). Also: nearly all actives have a fitted effect of over 35% in size. In short, it runs like this:
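Measures agonist-induced intracellular calcium rise. Stable human CHRM1 CHO line, 1 h dye load at 37 C, compounds from DMSO, kinetic fluorescence read.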

A short description of assay [14]: cAMP Responsive Elements (CRE) small molecule agonists, cell-based qHTS assay (AID 1963590). Also: potency is read from the fitted curve at half-maximal effect. The essentials: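 A CRE-responsive beta-lactamase reporter in HEK 293T cells was used. Treatment ran 3 h at 37 C; detection used LiveBLAzer B/G FRET substrate for 2 h at room temperature.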
The nature of assay [15]: cAMP Responsive Elements (CRE) small molecule antagonists, cell-based qHTS assay (AID 1963591; active = well fitted inhibition curve with a large enough effect in the signal ratio in the repeat runs, not every such curve was filed as active; the % refers to the signal ratio). The essentials: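 HEK293T cells carrying a CRE-driven beta-lactamase reporter receive compound and NKH477 (0.25 uM final) for 3 h. Fluorescence from LiveBLAzer B/G FRET substrate is read after 2 h at room temperature.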
Assay [16] addresses Beta-2 adrenergic receptor (Homo sapiens) (UniProt P07550). The assay can be described thus: Adrenergic beta2 receptor (ADRB2) small molecule antagonists, cell-based qHTS assay (AID 1963592). Also: series mostly up to about 92 µM; nearly all actives have a fitted effect of over 50% in size. The essentials: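 Cells (CHO, stable ADRB2 overexpression) incubated 18-20hr at 37C; compounds added from DMSO; agonist mix (1nM isoproterenol, 100uM IBMX, 25uM Ro-20-1724) added; 0.5hr RT; d2-cAMP and anti-cAMP-cryptate added; 1hr RT; 665/615 nm read.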

Assay [17] has the same target. The assay can be described thus: Adrenergic beta2 receptor (ADRB2) small molecule agonists, cell-based qHTS assay (AID 1963593).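 Also: CHO cells stably overexpressing human ADRB2.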 In short, it runs like this: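 CHO cells stably over-expressing ADRB2 were plated overnight at 37C, then dosed with compounds plus a stimulation mix containing 100uM IBMX and 25uM Ro-20-1724 for 0.5hr at room temperature. cAMP was measured by HTRF competition, 1hr.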

Assay [18] has as its target D(2) dopamine receptor (Homo sapiens) (UniProt P14416). The assay can be described thus: Dopamine D2 receptor (DRD2) small molecule agonists, cell-based qHTS assay (AID 1963594). Also: nearly all actives have a fitted effect of over 35% in size. In short, it runs like this:
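cAMP accumulation in DRD2-HEK293 cells measured by HTRF after 1 h detection; compounds added 10 min before NKH477 (200nM […]) forskolin-analogue stimulation, 30 min at room temperature, with Ro20-1724 present at 0.1 mM final.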

Assay [19] shares this target. The assay can be described thus: Dopamine D2 receptor (DRD2) small molecule antagonists, cell-based qHTS assay (AID 1963595; active = well fitted inhibition curve with a large enough effect in the signal ratio in the repeat runs, with a control signal flat; the % refers to the signal ratio). The essentials:
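In this cell-based antagonist screen, compounds act for 10 min at room temperature before a 30 min challenge with 12 nM quinpirole and 200 nM NKH477. cAMP is quantified by HTRF competition in DRD2-HEK293 cells containing 0.1 mM Ro20-1724.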

5-hydroxytryptamine receptor 2A (Homo sapiens), sequence (P28223 whole entry, looked up): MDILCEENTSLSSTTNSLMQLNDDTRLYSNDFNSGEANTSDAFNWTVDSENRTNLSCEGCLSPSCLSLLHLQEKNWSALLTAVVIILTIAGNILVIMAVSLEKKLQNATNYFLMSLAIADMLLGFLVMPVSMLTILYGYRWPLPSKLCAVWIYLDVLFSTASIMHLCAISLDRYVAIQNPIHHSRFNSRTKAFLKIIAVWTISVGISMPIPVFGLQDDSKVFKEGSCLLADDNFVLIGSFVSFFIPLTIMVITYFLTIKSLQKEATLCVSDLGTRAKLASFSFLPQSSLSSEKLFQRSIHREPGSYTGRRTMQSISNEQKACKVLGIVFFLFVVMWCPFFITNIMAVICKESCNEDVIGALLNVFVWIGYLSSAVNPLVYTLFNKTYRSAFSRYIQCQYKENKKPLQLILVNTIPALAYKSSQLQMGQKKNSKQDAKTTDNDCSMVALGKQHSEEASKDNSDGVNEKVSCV
D(2) dopamine receptor (Homo sapiens), sequence (P14416 whole entry, looked up): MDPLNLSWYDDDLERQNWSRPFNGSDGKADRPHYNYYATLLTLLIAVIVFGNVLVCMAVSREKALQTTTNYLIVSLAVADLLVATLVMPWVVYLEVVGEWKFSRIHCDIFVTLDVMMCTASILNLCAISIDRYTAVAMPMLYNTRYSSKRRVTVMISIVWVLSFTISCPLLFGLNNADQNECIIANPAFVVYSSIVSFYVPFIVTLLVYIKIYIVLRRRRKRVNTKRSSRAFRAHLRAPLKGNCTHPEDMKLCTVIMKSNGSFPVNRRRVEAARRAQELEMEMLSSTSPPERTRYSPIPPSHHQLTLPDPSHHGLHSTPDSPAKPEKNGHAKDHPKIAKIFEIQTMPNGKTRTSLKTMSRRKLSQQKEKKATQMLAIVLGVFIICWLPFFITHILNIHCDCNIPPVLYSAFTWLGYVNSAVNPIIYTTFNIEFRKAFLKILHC
Muscarinic acetylcholine receptor M1 (Homo sapiens), sequence (P11229 whole entry, looked up): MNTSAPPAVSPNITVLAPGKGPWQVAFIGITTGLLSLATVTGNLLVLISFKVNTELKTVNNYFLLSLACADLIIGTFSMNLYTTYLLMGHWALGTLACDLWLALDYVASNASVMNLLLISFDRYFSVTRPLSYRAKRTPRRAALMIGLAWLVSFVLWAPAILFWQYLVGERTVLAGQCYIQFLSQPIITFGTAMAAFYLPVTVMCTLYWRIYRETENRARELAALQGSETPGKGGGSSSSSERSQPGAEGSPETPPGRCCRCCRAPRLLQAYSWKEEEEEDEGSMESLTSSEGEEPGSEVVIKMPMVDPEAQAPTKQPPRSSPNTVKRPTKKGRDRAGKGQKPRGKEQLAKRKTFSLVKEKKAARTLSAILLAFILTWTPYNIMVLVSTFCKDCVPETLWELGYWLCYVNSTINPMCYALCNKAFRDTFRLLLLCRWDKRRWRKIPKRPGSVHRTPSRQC
Beta-2 adrenergic receptor (Homo sapiens), sequence (P07550 whole entry, looked up): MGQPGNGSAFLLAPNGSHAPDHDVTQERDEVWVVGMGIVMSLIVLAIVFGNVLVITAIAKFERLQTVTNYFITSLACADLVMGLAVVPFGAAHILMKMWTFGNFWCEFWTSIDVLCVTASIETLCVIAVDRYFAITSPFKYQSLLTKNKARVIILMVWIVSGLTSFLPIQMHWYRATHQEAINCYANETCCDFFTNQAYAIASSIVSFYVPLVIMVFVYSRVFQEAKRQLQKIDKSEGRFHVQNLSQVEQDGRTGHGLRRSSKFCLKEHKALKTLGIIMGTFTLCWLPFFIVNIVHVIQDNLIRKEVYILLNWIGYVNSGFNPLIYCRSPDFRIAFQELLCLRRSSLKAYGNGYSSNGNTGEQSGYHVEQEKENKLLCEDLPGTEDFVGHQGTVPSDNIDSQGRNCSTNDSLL

For the compound `O=C(OC(=O)c1ccccc1)c1ccccc1`, the Potency result in assay [1], in assay [2], in assay [3], in assay [4], in assay [5] and in assay [6] was “inactive” each time. In addition, the Potency result in [7], in assay [8], in [9], in [10], in assay [11] and in [12] was “inactive” in each case. In addition, the Potency entry in [13], in assay [14], in assay [15], in assay [16], in assay [17] and in assay [18] was “inactive” each time. The Potency entry in assay [19] was “inactive”.

Take `Cc1ccc2c(c1)OCC(=O)CO2`: the Potency result in assay [1], in [2], in assay [3], in [4], in assay [5] and in assay [6] was “inactive” in each case. For the same compound, the Potency result in assay [7], in assay [8], in assay [9], in assay [10], in assay [11] and in assay [12] was “inactive” each time. For the same compound, the Potency result in [13], in [14], in assay [15], in assay [16], in assay [18] and in [19] was “inactive” each time.

Take `Cc1ccc(NC(=O)N(C)C)cc1NC(=O)N(C)C`: the Potency result in [1], in assay [2], in [3], in [4], in [5] and in assay [6] was “inactive” throughout. In addition, the Potency entry in assay [7], in [8], in assay [9], in assay [10], in assay [11] and in [12] was “inactive” throughout. Moreover, the Potency result in [13], in [14], in assay [15], in assay [16], in assay [17] and in assay [18] was “inactive” each time. Moreover, the Potency entry in assay [19] was “inactive”.

Take `CCOc1ccc(Cc2nccc3cc(OCC)c(OCC)cc23)cc1OCC`: the Potency was 4.22 µM (active) in assay [1] and 6.68 µM (active) in assay [14]. The Potency entry in assay [2], in assay [3], in assay [4], in assay [5], in assay [6] and in [7] was “inactive” in each case. The Potency result in assay [8], in assay [9], in assay [10], in assay [11], in assay [12] and in [13] was “inactive” each time. Besides, the Potency entry in assay [15], in assay [16] and in assay [18] was “inactive” throughout.

For `COc1ccc(Cl)cc1C`, the Potency result in [1], in assay [2], in [3], in assay [4], in assay [5] and in [6] was “inactive” each time. Also, the Potency entry in assay [7], in [8], in [9], in assay [10], in [11] and in [12] was “inactive” in each case. Moreover, the Potency result in assay [13], in assay [14], in [15], in assay [16], in assay [17] and in assay [18] was “inactive” throughout. The Potency entry in assay [19] was “inactive”.

Take `CCCC(=O)C(C)=O`: the Potency entry in assay [1], in assay [2], in assay [3], in [4], in assay [5] and in [6] was “inactive” each time. The Potency entry in assay [7], in [8], in [9], in assay [10], in [11] and in [12] was “inactive” throughout. Further, the Potency entry in [13], in assay [14], in [15], in assay [16], in assay [18] and in [19] was “inactive” each time.

Consider `Cc1cccc(C)c1NC(=O)CC12CCCN1CCC2`, for which the Potency result in assay [1], in assay [2], in [3], in assay [4], in [5] and in [6] was “inactive” throughout. Besides, the Potency result in assay [7], in assay [8], in assay [9], in assay [10], in assay [11] and in assay [12] was “inactive” throughout. Further, the Potency entry in assay [13], in [14], in [15], in assay [17] and in assay [18] was “inactive” each time.

These data come from PubChem BioAssay (Tox21).
